Pf growth 48h = P. falciparum growth inhibition at 48 hours (one generation). actives 5.9% (n = 310,000). Potency, µM (series often up to 28.7 µM), without a hit: top-dose activity change, negative = inhibition, usual class: inhibitors. P. falciparum luciferase growth in erythrocytes, 48 h; note: potency is the fitted concentration of half-maximal effect
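A one-generation exposure of luciferase-tagged malaria parasites in RPMI 1640/Albumax erythrocyte culture, 37 C and 5% CO2. Inhibition is inferred from decreased luminescence after adding detection reagent.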
Giardia FBPA inh = Giardia lamblia aldolase inhibition; AID 2451; purified Giardia FBPA; Potency, µM (doses to about 59.6 µM), without a hit: top-dose activity, negative = inhibition, actives largely listed as inhibitors; actives 0.71% (n = 290,000); note: potency is the fitted concentration of half-maximal effect; nearly all actives have a fitted effect of over 55% in size
Target sequence (A8B2U2 whole entry, looked up): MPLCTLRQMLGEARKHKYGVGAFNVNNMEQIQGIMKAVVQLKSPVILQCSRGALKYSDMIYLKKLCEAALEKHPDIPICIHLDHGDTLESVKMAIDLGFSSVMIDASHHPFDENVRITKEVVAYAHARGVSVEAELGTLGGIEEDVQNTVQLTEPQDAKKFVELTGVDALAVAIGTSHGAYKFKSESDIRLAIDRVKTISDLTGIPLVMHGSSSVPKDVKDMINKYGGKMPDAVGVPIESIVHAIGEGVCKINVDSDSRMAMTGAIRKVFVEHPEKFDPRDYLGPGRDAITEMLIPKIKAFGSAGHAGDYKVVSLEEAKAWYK
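Giardia FBPA (40 nM reagent) was preincubated 10 min at RT with compound (up to 57.5 uM final), then substrate plus GAPDH/TPI/NAD/arsenate coupling system with diaphorase/resazurin was added; resorufin fluorescence (525/598 nm) was read after 20 min.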
Pf growth 96h = P. falciparum growth inhibition at 96 hours; Potency, µM (highest dose often 28.7 µM), for the others: top-dose activity change, negative = inhibition, most hits filed as inhibitors; AID 504834; P. falciparum luciferase reporter growth, 96 h; actives 6.9% (n = 320,000); note: potency is the fitted concentration of half-maximal effect
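Two-generation exposure (96 h) targets delayed-death phenotype. Reporter parasites carrying integrated firefly luciferase, in red cells at 2% hematocrit and 0.05% parasitemia final, kept at 37 C, 5% CO2; luminescence loss indicates inhibition.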
HCMV inh = blocks human cytomegalovirus replication. HFF cells, HCMV-luciferase reporter, 72 h; stronger effect = lower value. activity change, negative = inhibition, % at 57.5 µM. actives 4.5% (n = 410,000); in the data active = activity change below about -60%; inconclusive = no clear call, values can overlap the other calls; inactive = above about -39%
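HFF cells seeded 16 h at 37C, treated with compounds, infected with luciferase-reporter HCMV at MOI 1 PFU/cell; luciferase read at 72 h post infection, normalized to buffer-only and Salinomycin controls.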
Sm TGR inh = S. mansoni TGR enzyme inhibition; Q962Y6; purified TGR, DTNB reduction, TNB absorbance 405 nm; Potency, µM (top dose mostly 114 µM), without a hit: at the highest dose activity change, negative = inhibition, most hits filed as inhibitors; actives 3% (n = 360,000); note: potency is the fitted concentration of half-maximal effect; nearly all actives have a fitted effect of over 60% in size
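Kinetic colorimetric format: TGR-catalysed, NADPH-driven DTNB reduction monitored via TNB absorbance. Enzyme dispensed at 20 nM; compound exposure 15 min at room temperature before reaction start.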
* marks the source's active call; other numbers are inactive results; ? = inconclusive; . = not tested or not shown; [ ] = dose if it differs, or a comment. In the library only some 14% were active in any assay of this set; here they are far more common. Unless noted, calls come from the whole dose curve; as a rule, active = well fitted curve in the direction sought with a large enough effect; inconclusive = small, poorly fitted or top-dose-only effect, or another doubt; inactive = no such curve, though single readings can be large; an effect the other way counts as inactive or inconclusive. % is set by controls: 0 for no effect and ±100 for the full control effect.

SMILES | Pf growth 48h | Giardia FBPA inh | Pf growth 96h | HCMV inh | Sm TGR inh
Cc1ccc(C)c2[nH]c(=O)c(C(c3nnnn3C(C)(C)C)N3CC=C(c4ccc(F)cc4)CC3)cc12 (centres undefined) | 2.1µM* | -14% | ? | 4 | -5%
Cc1ccc(NC(=O)C(=O)NCCCN2CCOCC2)c(C)c1 | 0% | -3% | -3% | -36 | -1%
Cc1ccc(N=c2c([N+](=O)[O-])nn(-c3ccc4c(c3)OCCO4)n2O)c(Cl)c1 | 163% | -8% | -9% | . | 4.5µM*
CCN(CC)S(=O)(=O)c1ccc2c(c1)C(=NO)c1cc(S(=O)(=O)N(CC)CC)ccc1-2 | 9.3µM* | 0% | 8.3µM* | 4 | 7%
COC(=O)[C@H]1[C@@H](C)N(CCc2cc(OC)c(OC)c(OC)c2)C(=O)N[C@H]1c1ccccc1 | . | 2%[12.9 µM] | . | -23 | .
O=S(=O)(/C=C/C=C/S(=O)(=O)c1ccccc1)c1ccccc1 | . | . | . | -78* | .
Cc1ccc(CNC(=O)CCc2cn(Cc3ccc(C)cc3)c3ccccc23)cc1 | . | . | . | 6 | 1%
C/C(=N\NC(=O)c1cc2ccccc2cc1O)c1ccc2c(c1)OCO2 | 6.6µM* | -16% | 5.2µM* | 13 | 4%
CCOC(=O)/C=C1\SCC(=O)N1CC(=O)Nc1cc(S(=O)(=O)N(C)C)ccc1C | . | . | . | 18 | .
Fc1ccc(C2=CCN(C(c3cccs3)c3nnnn3CCc3ccccc3)CC2)cc1 (centres undefined) | 0% | -2% | . | ? | -15%
Cc1ccccc1OCC(=O)N(Cc1ccc(N(C)C)cc1)CC1CCCO1 (centres undefined) | . | . | . | -63* | 0%
COc1cc(/C=C2\N=C3CCCCCN3C2=O)ccc1O | 8% | -1% | . | 137 | 56µM*
Cc1ccccc1OCC(=O)NS(=O)(=O)c1ccc(Cl)cc1 | -10% | . | 5.2µM* | 5 | 4%
COc1ccc(C2CC(O)(c3ccccc3)Oc3c(C)ccc(C(C)C)c32)cc1 (centres undefined) | . | -5% | . | . | .
Cc1cccc(Nc2nnc(SC3CCOC3=O)s2)c1C (centres undefined) | 16% | 0% | 16% | -81* | 7%
O=C1C=CC(=O)N1N(c1ccccc1)c1ccccc1 | -10% | -4% | 26% | 3 | 2.5µM*
COC1OC(CO)C(OC2OC(C(=O)O)C(OC3OC(COS(=O)(=O)O)C(OC4OC(C(=O)O)C(OC5OC(CO)C(OC6OC(C(=O)O)C(OC7OC(COS(=O)(=O)O)C(OC8OC(C(=O)O)=C[C@H](O)C8OS(=O)(=O)O)C(O)C7NC(C)=O)[C@@H](O)C6O)C(O)C5NC(C)=O)[C@@H](O)C4O)C(O)C3NC(C)=O)[C@@H](O)C2O)C(O)C1NC(C)=O (some centres undefined) | 12µM* | -5% | 7.6µM* | . | .
N#CC1(NC(=O)COC(=O)c2ccccc2SCC(=O)N2CCCC2)CCCCC1 | -8% | . | ? | -5 | 3%
CCCc1ccc2oc(C(=O)N3CCN(C4CCS(=O)(=O)C4)CC3)c(C)c2c1 (centres undefined) | 8% | . | ? | 31 | -27%
O=C(NCCCN1CCCC1=O)c1cccc(S(=O)(=O)N2CCN(c3ccccc3)CC2)c1 | -19% | . | ? | -23 | -10%
O=C(Nc1ccc(-c2csc(Nc3ccc(Cl)cc3)n2)cc1)c1cccc(C(F)(F)F)c1 | ? | -4% | 10µM* | ? | -2%
COc1cnc(-c2ccccn2)nc1Sc1c(Cl)cccc1Cl | 1.7µM* | 1% | 2.1µM* | -73* | -26%
CCC(=O)C1=C(c2ccc(OC)c(OC)c2)N(C(=O)CC)n2c(nnc2-c2ccc(C)cc2)S1 | . | . | . | 34 | 11%

Screening results (PubChem)
